Experimental data published in PubChem BioAssay (Tox21).
Inconclusive results are not listed. Activity calls are given as the source filed them. Calls follow the shape of the dose curve; as a rule, active = well fitted curve in the direction sought with a large enough effect in the repeat runs; inconclusive = weak or mixed curves; inactive = no such curve, though single readings can be large; an effect the other way counts as inactive or inconclusive.

Columns and labels:
[1] = qHTS RealTime-Glo MT Cell Viability Assay in HepG2 cells - 40 hour (AID 1224870); also: nearly all actives have a fitted effect of over 50% in size
In short: (§1)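 Real-time viability: cells seeded at 600 per well together with NanoLuc and cell-permeant prosubstrate, compounds added after 5 h incubation. Luminescence tracked at 0, 8, 16, 24, 32 and 40 h of exposure.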

[2] = A CellTox Green Cytotoxicity Assay to monitor cytotoxicity in HEK293 cells - 40 hour (AID 1224871); also: nearly all actives have a fitted effect of over 45% in size
In short: (§2)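 Read-out: fluorescence of a cell-impermeant cyanine dye staining DNA of dead cells, proportional to cytotoxicity. HEK293, 600 cells/well with reagent, compound (23 nL DMSO) added after 5 h; reads at 0, 8, 16, 24, 32, 40 h.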

[3] = qHTS RealTime-Glo MT Cell Viability Assay in HEK293 cells - 16 hour (AID 1224872); also: top concentration of the series differs between compounds; nearly all actives have a fitted effect of over 50% in size
In short: (§3)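 Assay medium contained NanoLuc luciferase plus cell-permeant prosubstrate, added with HEK293 cells at 600 cells/well. After 5 h at 37 C/5% CO2 compounds were added; plates stayed at 37 C for 40 h with serial luminescence reads.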

[4] = qHTS RealTime-Glo MT Cell Viability Assay in HepG2 cells - 8 hour (AID 1224873); also: nearly all actives have a fitted effect of over 55% in size
In short: as §1

[5] = qHTS RealTime-Glo MT Cell Viability Assay in HEK293 cells - 40 hour (AID 1224874); details: RealTime-Glo luminescence; max response: hits give low values; also: nearly all actives have a fitted effect of over 50% in size
In short: (§4)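 Luminescence readout at each listed time point; HEK293, 600 cells/well, RealTime-Glo MT reagent added with cells; compounds pinned (23 nL in DMSO) after 5 h at 37 C; continuous culture at 37 C.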

[6] = A CellTox Green Cytotoxicity Assay to monitor cytotoxicity in HEK293 cells - 24 hour (AID 1224875); also: series mostly up to about 77 µM; nearly all actives have a fitted effect of over 45% in size
In short: as §2

[7] = A CellTox Green Cytotoxicity Assay to monitor cytotoxicity in HepG2 cells - 16 hour (AID 1224876); also: nearly all actives have a fitted effect of over 45% in size
In short: (§5)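 HepG2, 600 cells/well premixed w/ CellTox Green; 5 h settle, 37 C/5% CO2; pintool cpd add (DMSO); 37 C, 40 h; fluorescence read at 0, 8, 16, 24, 32, 40 h.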

[8] = qHTS RealTime-Glo MT Cell Viability Assay in HepG2 cells - 32 hour (AID 1224877); also: nearly all actives have a fitted effect of over 55% in size
In short: (§6)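 qHTS, HepG2, 600 cells/well, RealTime-Glo (NanoLuc + prosubstrate) added with cells; 5 h preincubation; DMSO compound addition; 37 C; luminescence at 0/8/16/24/32/40 h.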

[9] = A CellTox Green Cytotoxicity Assay to monitor cytotoxicity in HepG2 cells - 24 hour (AID 1224878); also: nearly all actives have a fitted effect of over 45% in size
In short: as §5

[10] = A CellTox Green Cytotoxicity Assay to monitor cytotoxicity in HepG2 cells - 40 hour (AID 1224879); also: nearly all actives have a fitted effect of over 40% in size
In short: as §5

[11] = A CellTox Green Cytotoxicity Assay to monitor cytotoxicity in HEK293 cells - 32 hour (AID 1224881); also: nearly all actives have a fitted effect of over 40% in size
In short: as §2

[12] = A CellTox Green Cytotoxicity Assay to monitor cytotoxicity in HepG2 cells - 0 hour (AID 1224882); also: nearly all actives have a fitted effect of over 35% in size
In short: as §5

[13] = A CellTox Green Cytotoxicity Assay to monitor cytotoxicity in HepG2 cells - 32 hour (AID 1224883); also: nearly all actives have a fitted effect of over 50% in size
In short: as §5

[14] = A CellTox Green Cytotoxicity Assay to monitor cytotoxicity in HEK293 cells - 8 hour (AID 1224884); also: nearly all actives have a fitted effect of over 35% in size
In short: as §2

[15] = qHTS RealTime-Glo MT Cell Viability Assay in HepG2 cells - 16 hour (AID 1224885); also: nearly all actives have a fitted effect of over 50% in size
In short: as §6

[16] = qHTS RealTime-Glo MT Cell Viability Assay in HEK293 cells - 24 hour (AID 1224886)
In short: as §3

[17] = qHTS RealTime-Glo MT Cell Viability Assay in HEK293 cells - 8 hour (AID 1224887)
In short: as §4

[18] = A CellTox Green Cytotoxicity Assay to monitor cytotoxicity in HEK293 cells - 16 hour (AID 1224888); also: nearly all actives have a fitted effect of over 35% in size
In short: as §2

[19] = qHTS RealTime-Glo MT Cell Viability Assay in HepG2 cells - 0 hour (AID 1224889); also: nearly all actives have a fitted effect of over 50% in size
In short: as §6

[20] = qHTS RealTime-Glo MT Cell Viability Assay in HEK293 cells - 0 hour (AID 1224880)
In short: as §4
% is scaled to controls: 0 for no effect and ±100 for the full control effect.

Cn1cnc2c(=O)[nH]c(N)nc21
inactive: Potency [1] | Potency [2] | Potency [3] | outcome [4] | max response [5] 15.1% | Potency [6] | Potency [7] | Potency [8] | Potency [9] | Potency [10] | Potency [11] | Potency [12] | Potency [13] | Potency [14] | outcome [15] | Potency [16] | Potency [17] | Potency [18] | Potency [19]

CO[Si](CCCNCCC[Si](OC)(OC)OC)(OC)OC
inactive: Potency [1] | Potency [2] | Potency [3] | outcome [4] | max response [5] 5.67% | Potency [6] | Potency [7] | Potency [8] | Potency [9] | Potency [10] | outcome [20] | Potency [11] | Potency [13] | Potency [14] | outcome [15] | Potency [16] | Potency [17] | Potency [18] | Potency [19]

CCCCCCOC(=O)CC(CC(=O)OCCCCCC)(OC(=O)CCC)C(=O)OCCCCCC
inactive: Potency [1] | Potency [2] | Potency [3] | outcome [4] | max response [5] 15.3% | Potency [6] | Potency [7] | Potency [9] | Potency [10] | outcome [20] | Potency [11] | Potency [12] | Potency [13] | Potency [14] | outcome [15] | Potency [16] | Potency [17] | Potency [19]

CCCCCCCCCCCCCCCCCC(=O)OCCCCCCCCCCCCCC(C)C
inactive: Potency [1] | Potency [2] | Potency [3] | outcome [4] | max response [5] 1.07% | Potency [6] | Potency [7] | Potency [8] | Potency [9] | Potency [10] | Potency [11] | Potency [12] | Potency [13] | Potency [14] | Potency [16] | Potency [17] | Potency [19]

CCC(=O)Nc1cccc(N)c1
inactive: Potency [1] | Potency [2] | Potency [3] | outcome [4] | max response [5] 0.318% | Potency [6] | Potency [7] | Potency [8] | Potency [9] | Potency [10] | Potency [11] | Potency [13] | Potency [14] | Potency [16] | Potency [17] | Potency [19]

CN(C)CCn1nnnc1SCC1=C(C(=O)O)N2C(=O)[C@@H](NC(=O)Cc3csc(N)n3)[C@H]2SC1
inactive: Potency [1] | Potency [2] | Potency [3] | outcome [4] | max response [5] 13.3% | Potency [6] | Potency [7] | Potency [8] | Potency [9] | Potency [10] | outcome [20] | Potency [11] | Potency [13] | Potency [14] | Potency [16] | Potency [17] | Potency [18] | Potency [19]

CSc1ccc(C=O)cc1
inactive: Potency [1] | Potency [2] | Potency [3] | outcome [4] | max response [5] 0.555% | Potency [6] | Potency [7] | Potency [8] | Potency [9] | Potency [10] | outcome [20] | Potency [11] | Potency [13] | Potency [14] | outcome [15] | Potency [16] | Potency [17] | Potency [18] | Potency [19]
